From PubChem BioAssay AID1159580 (chemical genetic matrix, 2015)
In all, about 5,500 compounds went through this assay and about 2,000 (36%) were called active. Roughly 18% stayed inconclusive and do not appear here. No stated cut-off is given here; in the data, active means normalized growth mostly below about 0.91 (no sharp cut-off); inconclusive means no clear call, values can overlap the other calls; inactive means mostly above about 0.92. Some of the results follow.

Assay: chemical genetic growth profiling, strain panel (AID 1159580);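 further: tested at 20 µM; growth read once vehicle control cultures reached saturation at 30 °C; 1 = growth at the plate median or of vehicle wells; lower values mean less growth of the strain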
Conditions: growth OD

Measured: normalized growth

C[N+](C)(C)CC(=O)[O-]
inactive: S. cerevisiae deletion strains, locus YJR075W, strain HOC1, active compounds read low 0.977 | S. cerevisiae deletion strains, locus YKL009W, strain mrt4, active compounds read low 0.972 | S. cerevisiae deletion strains, locus YKL068W, active compounds read low 0.976 | S. cerevisiae deletion strains, locus YKL085W, strain MDH1 (second series), active compounds read low 0.978 | S. cerevisiae deletion strains, locus YKL085W, strain MDH1, active compounds read low 0.978 | S. cerevisiae deletion strains, locus YKL160W, strain elf1, active compounds read low 0.995 | S. cerevisiae deletion strains, locus YKL190W, strain CNB1, active compounds read low 0.976 | S. cerevisiae deletion strains, locus YKR001C, strain vps1, active compounds read low 0.982 | S. cerevisiae deletion strains, locus YKR026C, strain gcn3, active compounds read low 1.02 | S. cerevisiae deletion strains, locus YKR091W, strain srl3, active compounds read low 0.976 | S. cerevisiae deletion strains, locus YLL001W, strain dnm1, active compounds read low 0.949 | S. cerevisiae deletion strains, locus YLL026W, active compounds read low 0.982 | S. cerevisiae deletion strains, locus YLL041C, strain sdh2, active compounds read low 0.963 | S. cerevisiae deletion strains, locus YLR027C, strain aat2, active compounds read low 0.989 | S. cerevisiae deletion strains, locus YLR039C, strain RIC1, active compounds read low 0.952 | S. cerevisiae deletion strains, locus YLR058C, strain SHM2, active compounds read low 1 | S. cerevisiae deletion strains, locus YLR102C, strain apc9, active compounds read low 0.992 | S. cerevisiae deletion strains, locus YLR113W, strain HOG1, active compounds read low 0.981 | S. cerevisiae deletion strains, locus YLR221C, strain rsa3, active compounds read low 1 | S. cerevisiae deletion strains, locus YLR258W, strain gsy2, active compounds read low 0.985 | S. cerevisiae deletion strains, locus YLR262C, strain YPT6 (second series), active compounds read low 0.948 | S. cerevisiae deletion strains, locus YLR262C, strain YPT6, active compounds read low 0.938 | S. cerevisiae deletion strains, locus YLR268W, strain sec22, active compounds read low 0.96 | S. cerevisiae deletion strains, locus YLR320W, strain mms22, active compounds read low 1.01 | S. cerevisiae deletion strains, locus YLR330W, strain CHS5, active compounds read low 0.99 | S. cerevisiae deletion strains, locus YLR342W, strain FKS1 (second series), active compounds read low 1.04 | S. cerevisiae deletion strains, locus YLR342W, strain FKS1, active compounds read low 0.988 | S. cerevisiae deletion strains, locus YLR357W, strain rsc2, active compounds read low 0.969 | S. cerevisiae deletion strains, locus YLR370C, strain arc18, active compounds read low 0.985 | S. cerevisiae deletion strains, locus YLR371W, strain rom2, active compounds read low 0.993 | S. cerevisiae deletion strains, locus YLR384C, strain iki3, active compounds read low 0.967 | S. cerevisiae deletion strains, locus YLR418C, strain cdc73, active compounds read low 0.99 | S. cerevisiae deletion strains, locus YML016C, strain PPZ1, active compounds read low 1.01 | S. cerevisiae deletion strains, locus YML032C, strain rad52, active compounds read low 0.97 | S. cerevisiae deletion strains, locus YML120C, strain ndi1, active compounds read low 0.98 | S. cerevisiae deletion strains, locus YML124C, strain tub3, active compounds read low 0.992 | S. cerevisiae deletion strains, locus YMR058W, strain fet3, active compounds read low 0.987 | S. cerevisiae deletion strains, locus YMR078C, strain ctf18, active compounds read low 0.981 | S. cerevisiae deletion strains, locus YMR125W, strain sto1, active compounds read low 0.951 | S. cerevisiae deletion strains, locus YMR129W, active compounds read low 0.975 | S. cerevisiae deletion strains, locus YMR205C, strain PFK2, active compounds read low 0.986 | S. cerevisiae deletion strains, locus YMR223W, strain ubp8, active compounds read low 1.03 | S. cerevisiae deletion strains, locus YMR231W, strain pep5, active compounds read low 0.972 | S. cerevisiae deletion strains, locus YMR263W, strain SAP30, active compounds read low 0.977 | S. cerevisiae deletion strains, locus YMR307W, strain GAS1, active compounds read low 1.04 | S. cerevisiae deletion strains, locus YNL067W, strain RPL9B, active compounds read low 0.982 | S. cerevisiae deletion strains, locus YNL071W, strain lat1, active compounds read low 0.989 | S. cerevisiae deletion strains, locus YNL128W, strain TEP1, active compounds read low 0.989 | S. cerevisiae deletion strains, locus YNL153C, strain GIM3, active compounds read low 0.985 | S. cerevisiae deletion strains, locus YNL183C, strain NPR1, active compounds read low 0.938 | S. cerevisiae deletion strains, locus YNL209W, strain ssb2, active compounds read low 0.995 | S. cerevisiae deletion strains, locus YNL233W, strain BNI4, active compounds read low 0.997 | S. cerevisiae deletion strains, locus YNL248C, strain rpa49, active compounds read low 1.01 | S. cerevisiae deletion strains, locus YNL250W, strain rad50, active compounds read low 0.991 | S. cerevisiae deletion strains, locus YNL271C, strain bni1, active compounds read low 0.992 | S. cerevisiae deletion strains, locus YNL298W, strain CLA4, active compounds read low 0.97 | S. cerevisiae deletion strains, locus YNL307C, strain MCK1, active compounds read low 0.999 | S. cerevisiae deletion strains, locus YNL322C, strain KRE1 (second series), active compounds read low 0.964 | S. cerevisiae deletion strains, locus YNL322C, strain KRE1, active compounds read low 0.99 | S. cerevisiae deletion strains, locus YNR049C, strain mso1, active compounds read low 0.974 | S. cerevisiae deletion strains, locus YNR052C, strain pop2, active compounds read low 0.984 | S. cerevisiae deletion strains, locus YOL006C, strain TOP1, active compounds read low 0.975 | S. cerevisiae deletion strains, locus YOL012C, strain htz1 0.729 | S. cerevisiae deletion strains, locus YOL147C, strain pex11, active compounds read low 1 | S. cerevisiae deletion strains, locus YOR001W, strain rrp6, active compounds read low 0.969 | S. cerevisiae deletion strains, locus YOR061W, strain CKA2, active compounds read low 1 | S. cerevisiae deletion strains, locus YOR069W, strain VPS5, active compounds read low 0.995 | S. cerevisiae deletion strains, locus YOR070C, strain gyp1, active compounds read low 0.994 | S. cerevisiae deletion strains, locus YOR080W, strain dia2, active compounds read low 0.951 | S. cerevisiae deletion strains, locus YOR083W, strain WHI5, active compounds read low 0.971 | S. cerevisiae deletion strains, locus YOR106W, strain vam3, active compounds read low 0.925 | S. cerevisiae deletion strains, locus YOR136W, strain idh2, active compounds read low 0.985 | S. cerevisiae deletion strains, locus YOR144C, strain elg1, active compounds read low 0.991 | S. cerevisiae deletion strains, locus YOR184W, strain ser1, active compounds read low 0.989 | S. cerevisiae deletion strains, locus YOR231W, strain MKK1, active compounds read low 0.986 | S. cerevisiae deletion strains, locus YOR265W, strain rbl2, active compounds read low 0.985 | S. cerevisiae deletion strains, locus YOR270C, strain vph1, active compounds read low 0.956 | S. cerevisiae deletion strains, locus YOR290C, strain snf2, active compounds read low 1 | S. cerevisiae deletion strains, locus YOR316C, strain cot1, active compounds read low 0.972 | S. cerevisiae deletion strains, locus YPL051W, strain arl3, active compounds read low 0.99 | S. cerevisiae deletion strains, locus YPL055C, strain LGE1, active compounds read low 0.944 | S. cerevisiae deletion strains, locus YPL078C, strain atp4, active compounds read low 0.954 | S. cerevisiae deletion strains, locus YPL106C, strain sse1, active compounds read low 0.982 | S. cerevisiae deletion strains, locus YPL240C, strain hsp82, active compounds read low 0.976 | S. cerevisiae deletion strains, locus YPL241C, strain CIN2, active compounds read low 0.999 | S. cerevisiae deletion strains, locus YPL256C, strain CLN2, active compounds read low 1 | S. cerevisiae deletion strains, locus YPR119W, strain clb2, active compounds read low 0.994 | S. cerevisiae deletion strains, locus YPR141C, strain kar3, active compounds read low 0.979 | S. cerevisiae deletion strains, locus YPR163C, strain tif3, active compounds read low 0.992 | S. cerevisiae deletion strains, locus YPR167C, strain met16, active compounds read low 0.986 | S. cerevisiae deletion strains, strain wtn01, active compounds read low 0.96 | S. cerevisiae strains, strain wild type, active compounds read low 0.996
